Bioassay records deposited in PubChem BioAssay by The Scripps Research Institute Molecular Screening Center.
M1 ag: activates human CHRM1 receptor; P11229; CHO-K1 hM1, Fluo-8 calcium fluorescence, agonist mode; 0% DMSO, 100% acetylcholine EC100; activation, % at 3 µM; 360,000 compounds, 0.33% hits; AID 588814;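 active = activation above the run's mean compound activation plus 3 SD, cut at about 16% in these data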;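 note: peak over basal fluorescence ratio within a 140 s kinetic read after compound addition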
Target sequence (P11229 whole entry, looked up): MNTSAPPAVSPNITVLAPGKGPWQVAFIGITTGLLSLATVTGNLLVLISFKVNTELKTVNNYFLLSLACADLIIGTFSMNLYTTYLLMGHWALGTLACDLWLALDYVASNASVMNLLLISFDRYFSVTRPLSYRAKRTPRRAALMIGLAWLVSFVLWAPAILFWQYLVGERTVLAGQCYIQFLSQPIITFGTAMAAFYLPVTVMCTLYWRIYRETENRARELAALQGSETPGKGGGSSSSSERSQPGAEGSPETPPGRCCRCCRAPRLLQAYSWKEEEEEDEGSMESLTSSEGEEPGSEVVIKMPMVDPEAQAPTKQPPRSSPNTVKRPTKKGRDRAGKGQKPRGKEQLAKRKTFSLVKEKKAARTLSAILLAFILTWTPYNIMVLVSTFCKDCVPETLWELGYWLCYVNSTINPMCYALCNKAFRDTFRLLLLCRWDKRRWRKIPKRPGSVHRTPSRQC
CHO-K1 Ca antag: M1 antagonist counterscreen hit in parental CHO-K1 cells; inhibition, % at 3 µM; AID 602250; 360,000 compounds, 0.6% hits; ATP-induced calcium, Fluo-8 fluorescence;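 active = inhibition above a per-plate cutoff, the plate's mean sample inhibition plus 3 SD, cut at about 24% in these data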
CHO-K1 Ca PAM: counter-screen for M1 PAMs: effect in parental CHO-K1 cells; ATP EC20, Fluo-8 calcium fluorescence; 0% at ATP EC20, 100% at ATP max; activation, % at 3 µM; 360,000 compounds, 0.02% hits; AID 602247;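 active = activation above the run cutoff, the mean activation of all test compounds plus 3 SD, cut at about 40% in these data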;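 note: peak over basal fluorescence ratio in a 140 s read after ATP addition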
M1 antag: blocks human M1 muscarinic receptor; CHO-K1 hM1, Fluo-8 calcium fluorescence, ACh EC80 antagonist; 360,000 compounds, 1.3% hits; inhibition, % at 3 µM;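 active = percent inhibition above its own plate's cutoff, namely the mean of that plate's compound wells plus 3 SD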;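 note: peak over basal fluorescence ratio during 140 s after agonist addition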
CHRM1 PAM: potentiates human M1 receptor response to acetylcholine | 360,000 compounds, 0.088% hits | P11229 | AID 588819 | CHO-K1 hM1, Fluo-8 calcium fluorescence, ACh EC20; 0% = ACh EC20, 100% = maximal ACh | activation, % at 3 µM; in the data active = activation above about 19%, passing the limit was not always enough
CHO-K1 Ca ag: nonselective activator or artifact in parental CHO-K1 cells; Fluo-8 calcium fluorescence; scaled to maximal ATP response, vehicle zero; activation, % at 3 µM; 360,000 compounds, 0.48% hits; in the data active = activation above about 15%;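 note: untransfected CHO-K1 host cells lacking M1 receptor as counterscreen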
Hits are given with their value; . = inactive. Rows were chosen to be rich in hits. Some 2.3% of all compounds tested hit in one or more screens of this group.

SMILES | M1 ag | CHO-K1 Ca antag | CHO-K1 Ca PAM | M1 antag | CHRM1 PAM | CHO-K1 Ca ag
O=C(NC1CCCC1)c1cc(-c2ccc(Cl)cc2)on1 | . | . | . | 26 | . | .
O=C(NCCNc1ccc([N+](=O)[O-])cc1)c1cccs1 | . | . | . | . | . | .
CCN1CCN(c2nc3c(c(=O)[nH]c(=O)n3C)n2CCSc2nc3ccccc3s2)CC1 | 30 | . | . | . | . | .
COc1ccc(-c2n[nH]c(C)c2-c2ccc(Cl)cc2)c(O)c1OC | . | 26.5 | . | 34.6 | . | .
O=C(c1ccc(NC2=NC3CS(=O)(=O)CC3S2)cc1)N1CCN(c2ccc([N+](=O)[O-])cc2)CC1 (stereo not drawn) | . | . | . | . | . | .
COc1ccc(CCNC(=O)CCS(=O)(=O)Cc2ccccc2C)cc1OC | . | . | . | . | . | .
Cc1sc2ncnc(N3CCC(C(=O)NNC(=O)COc4ccccc4F)CC3)c2c1C | . | . | . | . | . | .
Cc1cc(C)nc(SCc2ccc(C(=O)N/N=C3\CCCC(=O)C3)cc2)n1 | . | . | . | . | . | .
COc1ccc(CCNC(=O)CSc2nc3[nH]ncc3c(=O)n2-c2ccc(C)c(Cl)c2)cc1OC | . | . | . | . | . | .
COc1ccc(NC(=O)CS(=O)CC(=O)N2CCN(C3CCCC3)CC2)cc1 (stereo not drawn) | . | . | . | . | . | .
COc1cccc(C(C)(O)c2nc(-c3cccc4cccnc34)cs2)c1 (stereo not drawn) | . | . | . | . | . | .
COc1ccc(C2NC(=O)C(C#N)=C(S)N2c2cccc(C)c2)cc1OC (stereo not drawn) | . | . | . | . | . | 16
Cc1ccc2c(c1)N(C(=O)CSc1nncn1C)C(C)(C)c1ssc(=S)c1-2 | . | . | . | 41 | . | .
C[C@H](NC(=O)[C@@H]1CSC2c3ccccc3C(=O)N21)C(=O)NC1CCCCC1 (stereo partly drawn) | . | . | . | . | . | .
Cc1ccc(N2C(=O)CSC2c2c(F)cccc2Cl)cc1 (stereo not drawn) | . | . | . | 98.5 | . | .
O=C(NCCCN1CCOCC1)c1ccc(Sc2ccccc2Cl)c([N+](=O)[O-])c1 | . | . | . | 31 | . | .
CCCS(=O)(=O)NC(=O)C1(C)CCN(C(=O)c2ccccc2Br)C1 (stereo not drawn) | . | . | . | . | 27 | .
O=C(COC(=O)c1ccccc1Nc1ccc(SC(F)F)cc1)NCc1ccco1 | . | . | . | . | . | .
CCCCCOc1ccc(/C(C)=N/NC2=NCCN2)cc1 | . | . | . | . | . | .
COc1ccc(N2CCN(CC(O)COC(c3ccc(F)cc3)c3ccc(F)cc3)CC2)cc1 (stereo not drawn) | . | . | . | 39 | . | .
O=C(Nc1ccc(C(=O)N2CCCCC2)cc1)[C@H]1O[C@@H](n2ccc(=O)[nH]c2=O)[C@H](O)[C@@H]1O | . | . | . | . | . | .
COc1ccc(C2/C=C\CN(C(=O)CC(C)(C)C)CC(=O)N2Cc2ccc(F)cc2)cc1 (stereo not drawn) | . | . | . | . | . | .
COC(=O)c1cccnc1-n1c(=O)c2cccnc2n(Cc2ccc([N+](=O)[O-])cc2)c1=O | 18 | . | . | . | . | .
O=c1[nH]ncc(N2CCN(Cc3ccccc3)CC2)c1Cl | . | 26 | . | . | . | .
Cc1cc(C)n(-c2cccc(CN(C)Cc3nc(-c4cnccn4)no3)c2)n1 | . | . | . | . | . | .
SMILES | M1 ag | CHO-K1 Ca antag | CHO-K1 Ca PAM | M1 antag | CHRM1 PAM | CHO-K1 Ca ag
Cc1ccc(NC(=O)CSc2ncnc3ccccc23)cc1S(=O)(=O)N1CCCCCC1 | . | 26.6 | . | . | . | .
O=C(Nc1ccc(Cl)cc1Cl)c1ccc2ncsc2c1 | . | . | . | . | . | 21
CC(=O)c1cccc(N/C=C\c2nnnn2-c2ccc(F)cc2)c1 | . | . | . | . | . | 15.2
O/N=C(\c1ccccc1)C(O)c1ccccc1 (stereo not drawn) | . | . | . | . | . | .
O=C(Cn1c(C(F)(F)F)nc2ccccc21)N/N=C/c1ccco1 | . | . | . | . | . | 17
O=C(CCCSc1nc2ccccc2[nH]1)N1CCN(c2ccc([N+](=O)[O-])cc2)CC1 | . | . | . | 43 | . | .
Cc1cccc(C)c1NC(=O)COC(=O)c1cc[n+]([O-])cc1 | . | . | . | . | . | .
